PubChem BioAssay AID1159580 (chemical genetic matrix, 2015)
Where “and” joins values, the source holds several entries; their conditions need not be identical. Identical values can stand only once. Among all 5,500 compounds or so, about 2,000 (36%) were called active. About 18% were inconclusive and are not listed. Cut-off read from the data, not from the text of the source: active = normalized growth mostly below about 0.91 (no sharp cut-off); inconclusive = no clear call, values can overlap the other calls; inactive = mostly above about 0.92. Some of the results follow.

Assay: chemical genetic growth profiling, strain panel (AID 1159580);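 note: tested at 20 µM; growth read once vehicle control cultures reached saturation at 30 °C; 1 = growth at the plate median or of vehicle wells; lower values mean less growth of the strain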
Conditions: S. cerevisiae deletion strains, growth OD

Measured: normalized growth

CN=C(NC#N)NCCSCc1nc[nH]c1C
inactive: locus YAL013W, strain DEP1, stronger effect = lower value 0.997 | locus YAL021C, strain ccr4, stronger effect = lower value 1 | locus YAL026C, strain drs2, stronger effect = lower value 0.997 | locus YAL030W, strain snc1, stronger effect = lower value 0.998 | locus YAL040C, strain CLN3, stronger effect = lower value 1.01 | locus YBL061C, strain skt5, stronger effect = lower value 0.991 | locus YBR009C, strain hhf1, stronger effect = lower value 0.998 | locus YBR021W, strain FUR4, stronger effect = lower value 0.993 | locus YBR023C, strain chs3, stronger effect = lower value 0.996 | locus YBR171W, strain sec66, stronger effect = lower value 0.996 | locus YBR229C, strain ROT2, stronger effect = lower value 0.969 | locus YBR231C, strain swc5, stronger effect = lower value 1 | locus YBR279W, strain paf1, stronger effect = lower value 0.996 | locus YCL011C, strain gbp2, stronger effect = lower value 0.993 | locus YCL016C, strain dcc1, stronger effect = lower value 0.989 | locus YCL029C, strain bik1, stronger effect = lower value 0.979 | locus YCL061C, strain MRC1, stronger effect = lower value 1 | locus YCL069W, strain vba3, stronger effect = lower value 1.01 | locus YCR088W, strain abp1, stronger effect = lower value 0.998 | locus YDL005C, strain med2, stronger effect = lower value 1.01 | locus YDL035C, strain GPR1, stronger effect = lower value 1.01 | locus YDL040C, strain nat1, stronger effect = lower value 1.01 | locus YDL074C, strain BRE1, stronger effect = lower value 1.01 | locus YDL101C, strain DUN1, stronger effect = lower value 0.984 | locus YDL134C, strain PPH21, stronger effect = lower value 1 | locus YDL185W, strain tfp1, stronger effect = lower value 0.977 | locus YDL192W, strain arf1, stronger effect = lower value 0.995 | locus YDR001C, strain nth1, stronger effect = lower value 1 | locus YDR069C, strain doa4, stronger effect = lower value 0.997 | locus YDR101C, strain arx1, stronger effect = lower value 0.992 | locus YDR137W, strain rgp1, stronger effect = lower value 1.01 | locus YDR150W, strain NUM1, stronger effect = lower value 1 | locus YDR159W, strain sac3, stronger effect = lower value 0.997 | locus YDR162C, strain NBP2, stronger effect = lower value 0.994 | locus YDR195W, strain ref2 0.976 | locus YDR297W, strain sur2, stronger effect = lower value 0.997 | locus YDR318W, strain mcm21, stronger effect = lower value 0.999 | locus YDR334W, strain swr1, stronger effect = lower value 0.996 | locus YDR335W, strain msn5, stronger effect = lower value 1.01 | locus YDR363W, strain ESC2, stronger effect = lower value 0.998 | locus YDR388W, stronger effect = lower value 0.991 | locus YDR392W, strain spt3, stronger effect = lower value 0.905 | locus YDR502C, strain sam2, stronger effect = lower value 1.02 | locus YEL003W, strain gim4, stronger effect = lower value 1.01 | locus YEL037C, strain rad23, stronger effect = lower value 0.998 | locus YEL061C, strain CIN8 (second series), stronger effect = lower value 1 | locus YEL061C, strain CIN8, stronger effect = lower value 0.998 | locus YER002W, strain NOP16, stronger effect = lower value 1.02 | locus YER015W, strain faa2, stronger effect = lower value 1.01 | locus YER016W, strain bim1, stronger effect = lower value 1 | locus YER110C, stronger effect = lower value 0.975 | locus YER111C, strain swi4, stronger effect = lower value 0.993 | locus YER155C, strain BEM2 (second series), stronger effect = lower value 0.97 | locus YER155C, strain BEM2, stronger effect = lower value 0.99 | locus YER167W, strain BCK2, stronger effect = lower value 0.997 | locus YFR010W, strain ubp6, stronger effect = lower value 1 | locus YGL078C, strain dbp3, stronger effect = lower value 0.989 | locus YGL086W, strain mad1, stronger effect = lower value 1 | locus YGL167C, strain pmr1, stronger effect = lower value 0.995 | locus YGL173C, strain kem1, stronger effect = lower value 0.997 | locus YGL227W, strain vid30, stronger effect = lower value 0.991 | locus YGL240W, strain doc1, stronger effect = lower value 0.986 | locus YGL248W, strain PDE1, stronger effect = lower value 0.993 | locus YGL253W, strain hxk2, stronger effect = lower value 0.997 | locus YGR078C, strain PAC10, stronger effect = lower value 0.996 and 1.01 | locus YGR135W, strain pre9, stronger effect = lower value 0.992 | locus YGR229C, strain SMI1, stronger effect = lower value 0.996 | locus YGR252W, strain gcn5, stronger effect = lower value 1.1 | locus YHR013C, strain ard1, stronger effect = lower value 0.972 | locus YHR027C, strain rpn1, stronger effect = lower value 0.993 | locus YHR030C, strain SLT2, stronger effect = lower value 0.977 and 1.03 | locus YHR079C, strain IRE1 (second series), stronger effect = lower value 0.986 | locus YHR079C, strain IRE1, stronger effect = lower value 1.07 | locus YHR094C, strain hxt1, stronger effect = lower value 0.99 | locus YHR129C, strain ARP1, stronger effect = lower value 0.985 | locus YHR142W, strain chs7, stronger effect = lower value 0.998 | locus YHR200W, strain rpn10, stronger effect = lower value 0.99 | locus YIL066C, strain RNR3, stronger effect = lower value 0.998 | locus YIL073C, strain SPO22, stronger effect = lower value 1.01 | locus YIL125W, strain kgd1, stronger effect = lower value 0.992 | locus YIR030C, strain dcg1, stronger effect = lower value 0.991 | locus YJL092W, strain hpr5, stronger effect = lower value 0.994 | locus YJL095W, strain BCK1 (second series), stronger effect = lower value 0.996 | locus YJL095W, strain BCK1, stronger effect = lower value 0.952 and 1.02 | locus YJL115W, strain asf1, stronger effect = lower value 1 | locus YJL129C, strain trk1, stronger effect = lower value 1.01 | locus YJL134W, strain LCB3, stronger effect = lower value 0.996 | locus YJL154C, strain vps35, stronger effect = lower value 1.01 | locus YJL164C, strain tpk1, stronger effect = lower value 0.992 | locus YJL166W, strain qcr8, stronger effect = lower value 1 | locus YJL168C, strain set2, stronger effect = lower value 0.983 | locus YJL187C, strain SWE1 (second series), stronger effect = lower value 0.988 | locus YJL187C, strain SWE1, stronger effect = lower value 1 | locus YJR043C, strain POL32, stronger effect = lower value 0.98 | locus YJR066W, strain TOR1, stronger effect = lower value 0.997
